This is a sample that favours compounds with a hit; in the whole collection about 3.1% have one here.
Rin1-Abl PPI inh = inhibitors of human Rin1-Abl protein interaction; P00519+Q13671; TR-FRET Rin1/Abl binding, biochemical; inhibition, % at 7.35 µM; hit rate 0.4% among 360,000; AID 588664; in the data active = inhibition above about 5%, passing the limit was not always enough
PAFAH1B3 inh = inhibitors of human PAFAH1B3; hit rate 0.28% among 340,000; recombinant PAFAH1B3, FP-rhodamine probe, fluorescence polarization; AID 492972; inhibition, % at 3.39 µM;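 active = inhibition above the screen-wide average of all tested compounds plus 3 SD, cut at about 25% in these data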;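 also: 0% = enzyme with DMSO only and 100% = wells lacking PAFAH1B3 protein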
PAFAH2 FP inh = inhibitors of human PAFAH2; Q99487; recombinant PAFAH2, FP-rhodamine activity probe, fluorescence polarization; inhibition, % at 3.39 µM; hit rate 0.99% among 340,000; AID 492956;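 active = inhibition above the mean over all tested compounds plus 3 SD, cut at about 30% in these data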;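 also: inhibitors block probe labeling of enzyme so polarization drops; 0% = enzyme with DMSO and 100% = wells lacking PAFAH2 protein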
pPAFAH inh = pPAFAH (human) enzyme inhibition; recombinant pPAFAH, FP-rhodamine probe fluorescence polarization; inhibition, % at 3.39 µM; hit rate 1.5% among 330,000; AID 463082;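 active = inhibition above the mean inhibition across the screen plus 3 SD, cut at about 25% in these data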;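 also: inhibitors block binding of the rhodamine activity-based probe so polarization drops; 0% = enzyme with DMSO and 100% = wells lacking pPAFAH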
Target sequence (Q13093 whole entry, looked up): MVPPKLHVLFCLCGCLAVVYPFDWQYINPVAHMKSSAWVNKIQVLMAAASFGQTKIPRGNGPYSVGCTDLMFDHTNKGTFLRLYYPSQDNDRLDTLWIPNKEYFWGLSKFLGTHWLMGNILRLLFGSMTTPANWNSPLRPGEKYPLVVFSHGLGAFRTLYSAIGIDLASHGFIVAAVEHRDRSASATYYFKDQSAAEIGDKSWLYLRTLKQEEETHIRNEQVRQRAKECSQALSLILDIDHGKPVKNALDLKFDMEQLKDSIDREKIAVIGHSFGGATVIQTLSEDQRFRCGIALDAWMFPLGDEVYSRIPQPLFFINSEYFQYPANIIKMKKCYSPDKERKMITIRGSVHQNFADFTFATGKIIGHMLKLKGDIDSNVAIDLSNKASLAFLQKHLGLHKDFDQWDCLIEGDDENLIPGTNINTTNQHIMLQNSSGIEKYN
E coli Lon inh = E. coli protease La inhibition; purified E. coli Lon protease, fluorescence polarization; inhibition, % at 7.94 µM; hit rate 0.42% among 360,000; AID 602123; in the data active = inhibition above about 13%, passing the limit was not always enough;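 also: 0% = enzyme with probe and DMSO and 100% = no enzyme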
PAFAH1B2 inh = PAFAH1B2 (human) inhibition; P68402; recombinant PAFAH1B2, FP-rhodamine activity probe, fluorescence polarization; inhibition, % at 3.39 µM; hit rate 1.2% among 340,000; AID 492953;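 active = inhibition above the mean of all tested compounds plus 3 SD, cut at about 24% in these data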;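 also: 0% = enzyme with DMSO and 100% = wells lacking PAFAH1B2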
Target sequence (P68402 whole entry, looked up): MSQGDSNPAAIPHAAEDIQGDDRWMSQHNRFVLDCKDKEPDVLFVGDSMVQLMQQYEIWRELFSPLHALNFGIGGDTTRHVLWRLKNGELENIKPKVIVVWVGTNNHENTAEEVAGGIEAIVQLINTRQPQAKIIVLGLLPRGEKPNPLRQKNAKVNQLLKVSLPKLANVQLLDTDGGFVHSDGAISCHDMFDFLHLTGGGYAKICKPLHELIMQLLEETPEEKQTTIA
Rin1 Abl conf = confirmation of inhibitors of human Rin1-Abl interaction. inhibition, % at 7.35 µM. TR-FRET Rin1-Abl binding, purified proteins. hit rate 49% among 1,300. shares compounds with Rin1-Abl PPI inh
GFP quencher = GFP fluorescence interference artifact. shares compounds with Rin1-Abl PPI inh. inhibitors/quenchers counterscreen. inhibition, % at 6.75 µM. hit rate 8.5% among 1,300;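 also: ABL1-eGFP fusion protein alone without its partner RIN1-SBP; 0% = protein with vehicle and 100% = wells lacking protein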
GFP quench dose = GFP fluorescence interference dose response; shares compounds with Rin1-Abl PPI inh; GFP fluorescence interference/quenching counterscreen; IC50, µM; 230 tested, under 10 active; call rule not given here;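 also: ABL1-eGFP fusion protein alone without its RIN1 binding partner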
Active calls of the source: *; / = not tested or not shown. Rule as the data show it, unless noted: active = inhibition above about 6.5%; inactive = the rest.

SMILES | Rin1-Abl PPI inh | PAFAH1B3 inh | PAFAH2 FP inh | pPAFAH inh | E coli Lon inh | PAFAH1B2 inh | Rin1 Abl conf | GFP quencher | others
Cc1[nH]c(=O)[nH]c1C(=O)CCCCC(=O)O | 88.6* | 14.1 | 6.7 | 0.0 | 9.5 | -0.8 | 97.7* | 0.3 | GFP quench dose=>67.6
CCCCOc1ccc(C(C)NC(=O)CCS(=O)(=O)Cc2ccc(C)cc2)cc1 (configuration not stated) | 4.4* | 2.1 | 5.5 | 13.2 | 12.9 | 6.5 | -7.0 | 0.4
N=C(N)c1ccc(N=Nc2c(O)ccc3c2[nH]c2ccccc23)cc1 | 21.9* | 9.4 | 10.4 | / | 0.8 | 31.3* | 23.8* | 20.2*
CCCC(=O)Nc1ccc(N2CCN(C(=O)c3cc4ccccc4o3)CC2)cc1 | 11.1* | -0.8 | -3.9 | 18.9 | -5.8 | 4.6 | 8.1* | 1.0
N#Cc1cccc(S(=O)(=O)NCc2nnc3ccccn23)c1 | -0.2 | 3.0 | 0.2 | -0.7 | -7.1 | 5.5 | / | /
O=C1/C(=C\c2ccco2)CCC/C1=C\c1ccco1 | 3.1 | -1.6 | 12.4 | 17.2 | -115.0 | -1.6 | / | /
CN(C)CCNc1ncnc2c1ncn2[C@H]1CN(Cc2ccco2)C[C@@H](CO)O1 | -0.3 | / | / | / | 6.5 | / | / | /
CCSc1nnc(Cc2cc(=O)[nH]c(=O)[nH]2)n1-c1ccc(Cl)cc1 | -5.1 | -0.1 | 6.7 | -2.1 | 13.3 | 0.0 | / | /
C=CCNC(=O)NC(=O)COC(=O)/C(C#N)=C/c1cc(C)n(CCC(C)C)c1C | 2.5 | 10.6 | 0.1 | 0.9 | 6.7 | -1.1 | / | /
CCOC(=O)CC1ON(C)C(=O)N1c1ccc(Cl)cc1Cl (configuration not stated) | 7.0* | 2.5 | -4.2 | 3.7 | 0.8 | 1.9 | 0.2 | -2.1
CC(C)(C)OC(=O)N1CCC(C(=O)Nc2ccc(C(=O)N3CCCCC3)cc2)CC1 | 24.9* | 16.6 | -1.1 | / | -1.9 | 3.7 | 16.8* | -0.1 | GFP quench dose=>67.6
COc1cccc(C(c2c(C)[nH]n(-c3ccccc3)c2=O)c2c(C)[nH]n(-c3ccccc3)c2=O)c1OC | 6.4* | 4.6 | 10.8 | 0.1 | -0.6 | -0.1 | 0.1 | -1.8
COc1ccc(C)cc1NC(=O)CN(C)C1CCCCC1 | 15.0* | 2.8 | -6.1 | -2.6 | -6.9 | 4.6 | -0.8 | -1.0
CC(C)N(Cc1nccn1C)C(=O)c1cc(COc2ccc(-n3cncn3)cc2)on1 | -0.9 | 3.1 | 1.9 | 8.2 | -1.3 | 3.0 | / | /
COc1ccc(CCNC(=O)CSc2nc(C)nc3c2c(=O)n(C)c(=O)n3C)cc1OC | 20.5* | 10.9 | -1.7 | -1.7 | -8.9 | 2.3 | 21.3* | 1.3 | GFP quench dose=>67.5
COc1ccc(C(C)C)cc1-c1cccc2nncn12 | -0.4 | / | / | / | -2.7 | / | / | /
Cc1cn(CC(=O)N[C@H](CO)Cc2c[nH]c3ccccc23)c(=O)[nH]c1=O | -1.4 | 5.7 | -3.7 | / | -0.2 | 3.3 | / | /
CCCCOC(=O)c1ccc(O)cc1 | 1.3 | 6.1 | 2.1 | -0.4 | -2.2 | 2.2 | / | /
Cc1ccc(-c2nn3c(-c4ccco4)nnc3c3ccccc23)cc1S(=O)(=O)NCC1CCCO1 (configuration not stated) | 10.5* | 16.4 | 18.9 | 2.6 | -7.2 | 7.9 | 26.9* | 1.5 | GFP quench dose=>67.5
CCc1nc2ccc(C(=O)NCCCN3CCCC3=O)cn2c1N(CC)CCOC | 0.6 | / | / | / | -5.1 | / | / | /
O=C(Cn1c(Cn2c(-c3cnccn3)nc3ccccc32)nc2ccccc21)c1ccc(OC(F)(F)F)cc1 | / | / | / | / | -12.0 | / | / | /
CSc1nc2ccc(NS(=O)(=O)c3c(Cl)cccc3Cl)cc2s1 | 1.1 | -2.5 | 12.2 | 8.0 | -1.1 | -0.1 | / | /
CC(=O)c1ccc(OC(C)C)c(CN2CCCCC2)c1 | 8.6* | 3.7 | -10.0 | -5.4 | -2.5 | 1.4 | -1.2 | 0.3
O=C(Nc1ccn([C@H]2CC[C@@H](CO)O2)c(=O)n1)c1ccccc1 | 24.0* | -3.6 | -1.6 | 4.5 | -9.9 | -1.6 | 22.0* | -1.5 | GFP quench dose=>67.5
CCC1CCC2(CC1)NC(=O)N(CC(=O)N1CCc3ccccc31)C2=O (configuration not stated) | 1.1 | -3.7 | 1.7 | 2.1 | 7.6 | 6.2 | / | /
SMILES | Rin1-Abl PPI inh | PAFAH1B3 inh | PAFAH2 FP inh | pPAFAH inh | E coli Lon inh | PAFAH1B2 inh | Rin1 Abl conf | GFP quencher | others
Cc1cc2cc(CNC(=O)c3cccc([N+](=O)[O-])c3)ccc2n1C | -3.9 | -7.1 | -0.6 | 9.6 | 7.5 | 6.1 | / | /
Cc1ccc(CC(=O)N2CCC(c3nc4c(nnn4Cc4ccccc4)c(=O)[nH]3)CC2)cc1 | 8.8* | -2.7 | 9.9 | -2.2 | 7.0 | -7.6 | 7.1* | -1.1
C=Cc1ccc(Cn2nc(-c3ccccc3)ccc2=O)cc1 | -0.5 | 3.8 | -0.9 | -1.2 | 1.6 | 5.0 | / | /
CCCCCCn1c(C(C)O)nc2ccccc21 (configuration not stated) | 20.5* | 13.0 | -6.0 | 7.2 | 2.2 | 5.4 | 1.2 | -0.6
CC1CCCCN1c1ncnc(N)c1[N+](=O)[O-] (configuration not stated) | 7.2* | 8.6 | -0.8 | 0.0 | 13.8 | -0.1 | -0.2 | -0.1
CC1CCCN(C(=O)C2CCN(S(=O)(=O)c3ccc4c(c3)CC(C)N4C(=O)C3CC3)CC2)C1 (configuration not stated) | 15.0* | 5.8 | 3.4 | 1.6 | -3.2 | 1.4 | -0.2 | -2.8
CN(c1ccccc1)S(=O)(=O)c1nnc(NC(=O)COc2ccccc2)s1 | -1.3 | 12.4 | -2.7 | 10.9 | 0.1 | 14.7 | / | /
Cc1ccc(N(CC(=O)NC2CCCCC2)S(=O)(=O)c2c(C)noc2C)cc1 | 1.9 | 1.4 | 2.5 | -0.7 | 1.5 | -2.4 | / | /
O=C(CN1C(=O)COc2ccccc21)N1CCOCC1 | -1.8 | 14.2 | 0.2 | -3.8 | 10.3 | 3.3 | / | /
O=C(CC1SCCNC1=O)Nc1cc(Cl)cc(Cl)c1 (configuration not stated) | 11.2* | -6.1 | 5.8 | 2.6 | -3.7 | -3.4 | 17.4* | -0.2 | GFP quench dose=>67.5
CCCNC(=O)NC1CCCc2ccccc21 (configuration not stated) | 1.8 | 3.9 | 11.8 | 4.4 | 1.0 | -0.7 | / | /
CC(NC(=O)c1cc2c(=O)n(C)c3ccccc3c2n1C)c1ccc2c(c1)OCCO2 (configuration not stated) | 7.6* | 5.9 | 6.2 | 3.9 | -0.8 | 2.3 | 10.6* | -1.5
CC(OC(=O)c1ccc(Cl)nc1)C(=O)Nc1ccc2c(c1)OCO2 (configuration not stated) | 1.8 | 0.0 | -3.2 | 5.5 | -4.6 | 8.0 | / | /
CC(C)(C)c1ccc(OCC(=O)NNC(=S)NC(=O)c2ccco2)c(Br)c1 | -1.5 | 2.2 | -11.1 | 4.2 | -6.3 | 18.2 | / | /
Cc1ccccc1CNC(=O)C(=O)NCCC1CCCCN1S(=O)(=O)c1ccccc1 (configuration not stated) | -2.2 | 6.3 | 6.1 | 4.1 | 9.6 | 15.0 | / | /
